Common to all, as to design: scale not given: direction of the effect not stated beside the values
The target of assay [1] is Protein translocase subunit SecA (Escherichia coli (strain K12)) (UniProt P10408). Kind of assay: Assay to Identify E. coli SecA ATPase Inhibitors. It is filed as functional. To be noted: 30 µM.
In assay [2] the target is T1, Ubiquitin-activating enzyme e1, putative (Leishmania donovani (strain BPK282A1)) (UniProt E9BSI1).
T1 sequence (whole entry): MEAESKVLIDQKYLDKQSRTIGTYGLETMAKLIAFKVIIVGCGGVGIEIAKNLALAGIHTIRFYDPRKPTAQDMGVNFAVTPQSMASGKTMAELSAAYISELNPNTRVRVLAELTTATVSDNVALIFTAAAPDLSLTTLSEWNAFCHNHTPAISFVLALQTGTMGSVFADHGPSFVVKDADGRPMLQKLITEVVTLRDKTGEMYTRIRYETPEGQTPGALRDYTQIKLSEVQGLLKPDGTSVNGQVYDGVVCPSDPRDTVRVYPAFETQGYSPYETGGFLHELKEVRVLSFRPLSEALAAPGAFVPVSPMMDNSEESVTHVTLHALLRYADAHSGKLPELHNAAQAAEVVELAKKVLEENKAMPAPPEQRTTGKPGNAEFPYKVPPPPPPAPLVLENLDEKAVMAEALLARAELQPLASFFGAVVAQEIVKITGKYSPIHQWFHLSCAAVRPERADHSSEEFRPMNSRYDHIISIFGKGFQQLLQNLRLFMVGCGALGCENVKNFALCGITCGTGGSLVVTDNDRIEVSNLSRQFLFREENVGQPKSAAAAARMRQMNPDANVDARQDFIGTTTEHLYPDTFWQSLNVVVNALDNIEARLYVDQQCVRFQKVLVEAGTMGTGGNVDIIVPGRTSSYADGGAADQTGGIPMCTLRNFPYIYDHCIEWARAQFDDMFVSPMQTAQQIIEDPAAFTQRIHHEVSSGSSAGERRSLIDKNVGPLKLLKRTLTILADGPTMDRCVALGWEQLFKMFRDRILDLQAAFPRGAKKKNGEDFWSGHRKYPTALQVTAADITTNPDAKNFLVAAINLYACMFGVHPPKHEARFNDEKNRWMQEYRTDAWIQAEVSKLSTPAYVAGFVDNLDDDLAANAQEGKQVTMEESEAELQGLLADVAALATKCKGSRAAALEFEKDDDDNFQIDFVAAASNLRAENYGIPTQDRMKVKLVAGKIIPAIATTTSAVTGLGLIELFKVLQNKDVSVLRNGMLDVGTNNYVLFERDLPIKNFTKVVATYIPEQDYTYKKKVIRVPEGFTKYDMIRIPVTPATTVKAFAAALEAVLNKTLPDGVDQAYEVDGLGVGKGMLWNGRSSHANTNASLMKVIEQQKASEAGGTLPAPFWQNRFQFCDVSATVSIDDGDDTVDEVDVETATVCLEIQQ
Briefly: Leishmania donovani Ubiquitin Activating Enzyme (LdE1). It counts as functional. To be noted: 30 µM.

For assay [3], the target named is AMP-activated protein kinase, AMPK (Homo sapiens) (UniProt P54646+O43741+P54619+Q9UGJ0+Q9Y478+Q13131+Q9UGI9). Kind of assay: AMP-dependent Kinase enzyme assay. An in vitro enzyme assay that detects ADP turnover that is directly proportional to AMPK activity. This uses naive AMPK that is activated during the assay with MK-8722. To be noted: 30 µM. It counts as functional.

Assay [4] has as its target Sialic acid-binding Ig-like lectin 9 (Homo sapiens) (UniProt Q9Y336). Briefly: Hs-Siglec9 ALPHAscreen SOP 20170721. To be noted: 10 µM.
The subject of a further assay is Trypanosoma cruzi. Kind of assay: Trypanosoma cruzi phosphomannomutase and mannose-1-phosphate guanylyltransferase assay. It is filed as functional. The conditions noted are these: 10 µM.
In assay [5] the target is T2, Arginase-2, mitochondrial (Homo sapiens) (UniProt P78540).
T2 sequence (whole entry): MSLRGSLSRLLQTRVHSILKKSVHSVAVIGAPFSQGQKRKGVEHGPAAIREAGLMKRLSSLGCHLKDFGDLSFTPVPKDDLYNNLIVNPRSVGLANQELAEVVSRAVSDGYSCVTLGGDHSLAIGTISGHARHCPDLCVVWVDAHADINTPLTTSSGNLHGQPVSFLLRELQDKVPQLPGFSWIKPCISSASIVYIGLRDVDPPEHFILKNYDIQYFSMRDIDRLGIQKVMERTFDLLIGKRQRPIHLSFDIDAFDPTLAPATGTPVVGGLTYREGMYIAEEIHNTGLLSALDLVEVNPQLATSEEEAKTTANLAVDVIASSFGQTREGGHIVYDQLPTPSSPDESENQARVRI
Briefly: in vitro enzyme assay to detect the production of urea directly proportional to the activity of Arginase II. Further: in the data most compounds retested in dose-response had high values. The conditions noted are these: 33.3 µM. It counts as functional.

Assay [6] concerns the target T3, Proteasome subunit beta (Trypanosoma cruzi) (UniProt O96673).
T3 sequence (whole entry): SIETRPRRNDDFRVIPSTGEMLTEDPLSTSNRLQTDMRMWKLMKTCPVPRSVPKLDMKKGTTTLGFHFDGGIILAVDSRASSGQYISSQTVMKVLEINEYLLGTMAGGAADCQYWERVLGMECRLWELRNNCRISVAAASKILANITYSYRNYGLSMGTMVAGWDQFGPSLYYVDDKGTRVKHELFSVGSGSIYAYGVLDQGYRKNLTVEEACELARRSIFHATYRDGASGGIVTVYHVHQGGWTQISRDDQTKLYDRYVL
Briefly: Trypanosoma cruzi proteasome chymotrypsin-like activity (TcProtChymo) assay. Further: in the data most compounds retested in dose-response had high values. It counts as functional. The conditions noted are these: 9.37 µM.

The next assay is filed under the species Homo sapiens. Kind of assay: To identify inhibition of the IFN signalling (Jak-Stat) pathway via expression of an eGFP reporter gene under the control of an IFN-stimulated response element (ISRE) containing MxA promoter. It is filed as functional. The conditions noted are these: 30 µM. (In general: In a reporter assay the amount or activity of a reporter protein is the signal.)

Assay [7] concerns the target T4, Tyrosyl-tRNA synthetase, putative (Trypanosoma cruzi (strain CL Brener)) (UniProt Q4DSP6).
T4 sequence (whole entry): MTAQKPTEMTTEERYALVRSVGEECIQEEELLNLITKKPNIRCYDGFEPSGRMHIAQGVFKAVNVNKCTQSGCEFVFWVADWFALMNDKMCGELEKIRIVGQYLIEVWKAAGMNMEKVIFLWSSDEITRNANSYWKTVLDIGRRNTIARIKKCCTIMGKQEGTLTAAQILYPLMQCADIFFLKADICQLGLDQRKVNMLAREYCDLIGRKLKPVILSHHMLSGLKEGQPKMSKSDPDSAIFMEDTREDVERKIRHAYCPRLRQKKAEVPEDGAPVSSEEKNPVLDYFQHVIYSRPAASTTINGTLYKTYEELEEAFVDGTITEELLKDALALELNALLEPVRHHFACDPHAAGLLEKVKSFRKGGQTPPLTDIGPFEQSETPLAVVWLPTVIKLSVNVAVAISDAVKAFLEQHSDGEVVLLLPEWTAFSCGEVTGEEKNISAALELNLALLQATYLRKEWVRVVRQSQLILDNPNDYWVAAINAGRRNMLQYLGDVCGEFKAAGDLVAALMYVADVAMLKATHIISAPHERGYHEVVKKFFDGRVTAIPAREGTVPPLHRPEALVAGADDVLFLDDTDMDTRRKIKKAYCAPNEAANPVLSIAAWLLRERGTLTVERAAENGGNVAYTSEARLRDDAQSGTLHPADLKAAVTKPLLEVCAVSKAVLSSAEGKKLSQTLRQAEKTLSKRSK
Kind of assay: Trypanosoma cruzi tyrosyl tRNA synthetase (TcYRS) _High Tyrosine SOP. Further: in the data most compounds retested in dose-response had high values. It is filed as functional. The conditions noted are these: 30 µM.

Assay [8] deals with T4, Tyrosyl-tRNA synthetase, putative (Trypanosoma cruzi (strain CL Brener)). Kind of assay: Trypanosoma cruzi tyrosyl tRNA synthetase (TcYRS) SOP. It is filed as functional. The conditions noted are these: 30 µM.
Assay [9] has as its target Chromo domain-containing protein 1 (Saccharomyces cerevisiae (strain ATCC 204508 / S288c) (Baker's yeast)) (UniProt P32657). Kind of assay: ScCHD-1 Enzyme Inhibition Assay. Further: in the data most compounds retested in dose-response had high values. It is filed as functional. The conditions noted are these: 30 µM.

Among the data in ChEMBL document CHEMBL3988442, “University of Dundee, Small-Polar-MMV Screening Library” (2021) are Percent Effect values, retold here.

For some of these results: Potency and affinity values are given separately.

Sialic acid-binding Ig-like lectin 9 (Homo sapiens), sequence (Q9Y336 whole entry): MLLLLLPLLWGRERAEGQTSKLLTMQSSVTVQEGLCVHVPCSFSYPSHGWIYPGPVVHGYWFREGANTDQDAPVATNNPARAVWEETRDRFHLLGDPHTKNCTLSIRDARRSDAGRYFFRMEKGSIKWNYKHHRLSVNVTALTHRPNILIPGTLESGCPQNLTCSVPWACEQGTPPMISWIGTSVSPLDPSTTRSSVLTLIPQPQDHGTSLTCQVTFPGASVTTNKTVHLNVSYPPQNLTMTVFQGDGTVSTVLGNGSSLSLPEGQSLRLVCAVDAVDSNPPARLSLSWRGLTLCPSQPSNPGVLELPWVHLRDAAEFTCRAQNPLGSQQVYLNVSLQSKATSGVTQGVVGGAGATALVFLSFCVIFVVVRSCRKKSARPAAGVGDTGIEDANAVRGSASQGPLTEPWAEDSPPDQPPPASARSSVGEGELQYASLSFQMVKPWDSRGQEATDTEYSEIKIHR
Protein translocase subunit SecA (Escherichia coli (strain K12)), sequence (P10408 whole entry): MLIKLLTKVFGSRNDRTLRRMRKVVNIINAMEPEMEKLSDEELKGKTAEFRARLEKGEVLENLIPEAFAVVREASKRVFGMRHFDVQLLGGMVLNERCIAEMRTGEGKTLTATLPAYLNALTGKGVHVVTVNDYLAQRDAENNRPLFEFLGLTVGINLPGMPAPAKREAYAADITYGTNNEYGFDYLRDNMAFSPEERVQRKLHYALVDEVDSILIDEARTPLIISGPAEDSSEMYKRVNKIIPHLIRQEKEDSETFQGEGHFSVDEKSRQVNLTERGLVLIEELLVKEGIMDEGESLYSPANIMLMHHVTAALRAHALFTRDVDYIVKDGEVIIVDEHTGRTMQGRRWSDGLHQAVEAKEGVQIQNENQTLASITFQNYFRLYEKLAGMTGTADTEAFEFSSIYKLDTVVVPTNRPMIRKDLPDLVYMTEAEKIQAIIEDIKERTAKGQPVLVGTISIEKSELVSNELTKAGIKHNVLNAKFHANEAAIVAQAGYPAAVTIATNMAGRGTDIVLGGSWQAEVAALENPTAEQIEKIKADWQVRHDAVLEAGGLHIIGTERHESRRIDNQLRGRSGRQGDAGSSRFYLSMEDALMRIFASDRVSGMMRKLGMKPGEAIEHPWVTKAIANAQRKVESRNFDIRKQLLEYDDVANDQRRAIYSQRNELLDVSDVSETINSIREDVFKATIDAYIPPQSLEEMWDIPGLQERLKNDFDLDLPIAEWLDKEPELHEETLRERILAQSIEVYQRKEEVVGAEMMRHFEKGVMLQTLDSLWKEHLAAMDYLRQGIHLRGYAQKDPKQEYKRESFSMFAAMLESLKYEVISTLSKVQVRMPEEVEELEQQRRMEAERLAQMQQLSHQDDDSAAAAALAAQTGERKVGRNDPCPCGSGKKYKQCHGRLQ
Chromo domain-containing protein 1 (Saccharomyces cerevisiae (strain ATCC 204508 / S288c) (Baker's yeast)), sequence (P32657 whole entry, the tested form may be a part): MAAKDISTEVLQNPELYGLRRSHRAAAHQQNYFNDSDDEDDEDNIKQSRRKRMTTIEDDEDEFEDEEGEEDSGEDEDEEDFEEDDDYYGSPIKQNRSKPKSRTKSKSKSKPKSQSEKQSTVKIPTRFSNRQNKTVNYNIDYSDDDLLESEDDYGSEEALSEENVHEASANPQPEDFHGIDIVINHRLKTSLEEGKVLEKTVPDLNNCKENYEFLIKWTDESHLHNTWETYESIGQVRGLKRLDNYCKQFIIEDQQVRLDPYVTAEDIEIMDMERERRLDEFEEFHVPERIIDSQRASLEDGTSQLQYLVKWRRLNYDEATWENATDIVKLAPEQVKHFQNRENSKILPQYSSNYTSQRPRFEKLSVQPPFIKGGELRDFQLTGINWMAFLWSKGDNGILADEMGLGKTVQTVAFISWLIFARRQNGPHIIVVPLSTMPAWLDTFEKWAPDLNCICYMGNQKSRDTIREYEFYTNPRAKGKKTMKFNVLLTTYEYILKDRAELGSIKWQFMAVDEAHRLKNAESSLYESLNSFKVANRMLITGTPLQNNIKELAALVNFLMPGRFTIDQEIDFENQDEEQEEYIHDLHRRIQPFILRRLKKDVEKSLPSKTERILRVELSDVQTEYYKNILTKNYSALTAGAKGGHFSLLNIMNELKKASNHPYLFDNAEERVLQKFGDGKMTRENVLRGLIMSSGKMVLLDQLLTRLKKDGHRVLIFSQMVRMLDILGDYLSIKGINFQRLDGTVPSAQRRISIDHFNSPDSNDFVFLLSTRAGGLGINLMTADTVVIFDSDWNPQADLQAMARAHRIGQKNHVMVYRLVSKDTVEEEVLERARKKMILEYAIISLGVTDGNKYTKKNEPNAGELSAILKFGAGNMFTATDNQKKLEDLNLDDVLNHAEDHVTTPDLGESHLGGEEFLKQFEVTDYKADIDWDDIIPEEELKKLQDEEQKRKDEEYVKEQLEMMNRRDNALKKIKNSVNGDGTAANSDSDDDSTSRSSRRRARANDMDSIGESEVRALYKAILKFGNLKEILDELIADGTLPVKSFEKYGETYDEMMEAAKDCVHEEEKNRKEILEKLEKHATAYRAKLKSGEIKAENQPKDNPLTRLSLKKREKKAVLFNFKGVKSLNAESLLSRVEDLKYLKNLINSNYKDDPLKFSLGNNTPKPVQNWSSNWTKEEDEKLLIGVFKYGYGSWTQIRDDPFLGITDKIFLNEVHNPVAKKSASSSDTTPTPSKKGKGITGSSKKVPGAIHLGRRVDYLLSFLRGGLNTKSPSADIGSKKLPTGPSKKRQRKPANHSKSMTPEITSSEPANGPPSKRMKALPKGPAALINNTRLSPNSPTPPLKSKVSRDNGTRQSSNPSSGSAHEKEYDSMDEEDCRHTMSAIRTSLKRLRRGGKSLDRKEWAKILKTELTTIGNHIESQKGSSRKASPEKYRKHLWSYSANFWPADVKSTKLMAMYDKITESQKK

In the case of `O=C(c1cccnc1)N1CCCC(c2cc(C(F)F)n3ncnc3n2)C1` (stereo not drawn), the Percent Effect in assay [1] is -4.9%; in assay [2], 9.46%; in [3], 12.9%; in assay [4], 2%; in the assay with Trypanosoma cruzi it was -5.53%; in [5] it was 0.232%. Further, the Percent Effect came to 7.64% in assay [6]; 8.61% in the assay filed under Homo sapiens; 0% in [7]; 6.49% in assay [8]; 9.01% in assay [9].

As for `Cc1cc(F)ccc1OC1(C(=O)O)CCN(Cc2cccnc2N)CC1`, the Percent Effect in assay [1] is -6.33%; in assay [2], 5.33%; in assay [3], -1.53%; in assay [4], 2.08%; in the assay with Trypanosoma cruzi, -3.02%; in [5] it was -0.521%. Besides, the Percent Effect came to 5.93% in assay [6]; 0.568% in the assay filed under Homo sapiens; 6.01% in [7]; 11.1% in [8]; 1.09% in [9].

Regarding `CCN1CCN(c2ccc(F)cc2C(C)NCc2ccncc2)CC1` (stereo not drawn), the Percent Effect is -5.73% in [1]; 0% in [2]; -10.3% in assay [3]; -1.77% in assay [4]; -2.25% in the assay on Trypanosoma cruzi; -3.72% in assay [5]. Further, the Percent Effect in assay [6] was 9.7%; in the assay filed under Homo sapiens, 6.08%; in [7], 3.23%; in [8] it was 6.17%; in assay [9], -0.559%.

`Cc1noc(C)c1CCC(=O)N1CCN(CCn2cncn2)CC1`: the Percent Effect in assay [1] was -2.87%; in assay [2], 4.17%; in assay [3], -6.26%; in assay [4], 2.38%; in the assay on Trypanosoma cruzi, 0.68%; in assay [5], 1.77%. Further, the Percent Effect was 21.1% in assay [6]; -11.6% in the assay listed under Homo sapiens; 8.42% in assay [7]; 10.3% in [8]; -3.13% in assay [9].

On to `CC(C)(C)c1nnc(CN2CCCC2c2noc(C3CC3)n2)o1` (stereo not drawn), for which the Percent Effect in assay [1] was 0.285%; in [2], 8.11%; in [3], 0.0576%; in assay [4], -0.506%; with Trypanosoma cruzi it was 2.32%; in [5], -0.554%. Besides, the Percent Effect in assay [6] was 8.08%; in the assay filed under Homo sapiens it was -8.49%; in [7], 10.9%; in assay [8], 28.1%; in assay [9], -6.45%.

For `CS(=O)(=O)Cc1cccc(C(=O)NCC2Cc3ccccc3O2)c1` (stereo not drawn), the Percent Effect was -4.91% in [1]; 5.48% in assay [2]; 2.31% in assay [3]; 0.841% in assay [4]; -2.74% in the assay with Trypanosoma cruzi; 5.46% in [5]. The Percent Effect in assay [6] was 17.9%; in the assay filed under Homo sapiens it was -3.29%; in [7] it was 2.15%; in assay [8] it was 15%; in [9], -4.73%.

With `CCn1c(CN(C)C)nnc1C1CCN(Cc2cccc(OC)c2)CC1`, the Percent Effect is 2.78% in assay [1]; 10.4% in assay [2]; -4.93% in [3]; 7.22% in [4]; -3.64% in the assay on Trypanosoma cruzi; -12.4% in [5]. In addition, the Percent Effect in assay [6] is 16%; in the assay filed under Homo sapiens it was 10.6%; in assay [7] it was 4.3%; in [8] it was 11.1%; in assay [9], 0.325%.

For `Cc1cc(C(=O)N2C[C@@H]3COC[C@]3(COCc3cccnc3)C2)no1`, the Percent Effect is -2.45% in assay [1]; 33.8% in assay [2]; 4.4% in assay [3]; -2.26% in assay [4]; -3.45% with Trypanosoma cruzi; 3.23% in assay [5]. Moreover, the Percent Effect was 7.31% in assay [6]; 4.17% in the assay filed under Homo sapiens; -2.12% in assay [7]; 8.97% in assay [8]; -5.95% in assay [9].
